Data published in PubChem BioAssay (NCI).
This is part of a sample that, as a whole, favours compounds with a hit. Of some 83,000 tested, about 20% had one in any assay.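 Growth was measured after 48 h exposure to one concentration of compound in 96-well plates. Values under 10 count as active.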 Unmarked numbers belong to inactive results. Calls of active or inactive are those of the source.

Assays:
Assay in all cases: NCI-60 one-dose screen, 48 h (100 = growth as untreated, 0 = no growth, -100 = all killed)
HCT-15 colon = conditions: 10 µM unless noted
HT29 colon = conditions: 10 µM unless noted
SNB-75 CNS = conditions: 10 µM unless noted
SNB-19 CNS = conditions: 10 µM unless noted
U251 CNS = conditions: 10 µM unless noted
PC-3 prostate = conditions: 10 µM unless noted
SK-MEL-5 melanoma = conditions: 10 µM unless noted
UACC-62 melanoma = conditions: 10 µM unless noted
LOX IMVI melanoma = conditions: 10 µM unless noted
SK-MEL-28 melanoma = conditions: 10 µM unless noted
SK-MEL-2 melanoma = conditions: 10 µM
EKVX NSCLC = conditions: 10 µM unless noted
SN12C renal = conditions: 10 µM unless noted
UO-31 renal = conditions: 10 µM unless noted
TK-10 renal = conditions: 10 µM unless noted
ACHN renal = conditions: 10 µM unless noted
A498 renal = conditions: 10 µM unless noted
CCRF-CEM leukemia = conditions: 10 µM unless noted
MOLT-4 leukemia = conditions: 10 µM unless noted
CAKI-1 renal = conditions: 10 µM unless noted

Structure (SMILES) | growth (HCT-15 colon) | growth (HT29 colon) | growth (SNB-75 CNS) | growth (SNB-19 CNS) | growth (U251 CNS) | growth (PC-3 prostate) | growth (SK-MEL-5 melanoma) | growth (UACC-62 melanoma) | growth (LOX IMVI melanoma) | growth (SK-MEL-28 melanoma) | growth (SK-MEL-2 melanoma) | growth (EKVX NSCLC) | growth (SN12C renal) | growth (UO-31 renal) | growth (TK-10 renal) | growth (ACHN renal) | growth (A498 renal) | growth (CCRF-CEM leukemia) | growth (MOLT-4 leukemia) | growth (CAKI-1 renal)
CCN1/C(=C/C=C/c2n(-c3ccccc3)c3ccc(-c4nc5ccccc5s4)cc3[n+]2CC)N(c2ccccc2)c2ccc(-c3nc4ccccc4s3)cc21 | 14.9% | 10.8% | 18.6% | 24.7% | 4.79% (active) | 16.2% | -59.2% (active) | 30.5% | 1.77% (active) | -8.49% (active) | -23.5% (active) | 9.19% (active) | -2.95% (active) | -7.26% (active) | -2.12% (active) | -3.27% (active) | -12.7% (active) | 24.5% | 16.5% | –
COc1ccc(-c2nc(N)ncc2Oc2ccccc2OC)c(O)c1 | 17.2% | 10.3% | 10.8% | 41.5% | 30.6% | 31% | 25% | 51% | 34% | 63.1% | 17.4% | 40.1% | 48.7% | 46% | 55.9% | 43.5% | 34.3% | 19.7% | 26.9% | –
Cc1cc2c(-c3nc4ccccn4c3N)c(O)c(O)cc2c(O)c1-c1c(C)cc2c(-c3nc4ccccn4c3N)c(O)c(O)cc2c1O | 17.8% | 8.01% (active) | 18% | 12.8% | 8% (active) | 16.3% | -7.68% (active) | 5.54% (active) | 7.21% (active) | 38.3% | -20.6% (active) | 21.8% | 10.1% | 31.2% | 11.9% | 17.4% | 2.77% (active) | 23.1% | 23.5% | –
c1cc[n+](Cc2c3ccccc3cc3c2ccc2ccccc23)cc1 | 91.5% | 25.6% | 29.6% | 6.26% (active) | 6.64% (active) | 42% | -60.1% (active) | 11.2% | 48.8% | -2.27% (active) | 25% | 58.3% | 0.929% (active) | 81.9% | 78.1% | 103% | 80.2% | 55.5% | 25.6% | –
COc1ccc2nc3cc(Cl)ccc3c(Nc3ccc(N(C)C)cc3)c2c1 | 91.1% | 72.1% | 111% | 101% | 93.5% | 85.4% | 100% | 98.1% | 88.8% | 112% | 96.8% | 92.9% | 91.1% | 84% | 128% | 100% | 94.6% | 57.5% | 0.475% (active) | –
CC(CCCC(=O)O)c1ccoc1 (configuration not stated) | 102% | 95.5% | 92.6% | 111% | 109% | 98.4% | 106% | 107% | 97.8% | 109% | 105% | 96% | 105% | 86.2% | 98.3% | 111% | 110% | 109% | 109% | –
Cc1cc(N2CCOCC2)nc(N(CCNc2ccnc3cc(Cl)ccc23)Cc2cccs2)n1 | 17.8% | -43.1% (active) | -18.1% (active) | 56.5% | -10.5% (active) | 24.4% | -4.8% (active) | -24.6% (active) | -72.1% (active) | 11.6% | -39.4% (active) | 51.5% | 42.3% | -8.69% (active) | 19.4% | 1.88% (active) | 22.8% | 6.42% (active) | -9.25% (active) | –
CC(=Nc1ccccc1)C1=C(O)C(Cc2ccccc2)NC1=O (configuration not stated) | 5.57% (active) | -0.116% (active) | 19.1% | 16.4% | 15.5% | 5.74% (active) | -43.3% (active) | 24.6% | 18.5% | 37.8% | 26.9% | 23.3% | 36.6% | 43.6% | 54.2% | 40.8% | -22.1% (active) | -10.9% (active) | 0.239% (active) | –
Cc1cc(N(CCNc2ccnc3cc(Cl)ccc23)Cc2cccs2)nc(Cl)n1 | 1.01% (active) | -21.5% (active) | -84.5% (active) | 38.3% | -57.3% (active) | 21.1% | -31.2% (active) | 13.4% | -74.4% (active) | -43.4% (active) | -58.2% (active) | 33.9% | -15.9% (active) | -79.4% (active) | -93% (active) | -88% (active) | -6.31% (active) | -2.45% (active) | -38.2% (active) | –
CCCc1cc2cc(-n3nc(C)c4c3CC(C)(C)CC4=O)cc(NC3CCC(O)CC3)c2c(=O)[nH]1 (configuration not stated) | 23.6% | 8.7% (active) | 49.4% | 40% | 25.6% | 33% | 15.8% | 14.1% | -18.4% (active) | 36.4% | 41.6% | 47.7% | 41.4% | 29.7% | 40.8% | 28.8% | 64% | 20.3% | 14.7% | –
N#CC1(C#N)C(c2cccs2)NC(c2cccs2)C1(C#N)C#N (configuration not stated) | 94.5% | 103% | 75.1% | 106% | 104% | 94.6% | 114% | 101% | 93.9% | 109% | 102% | 94% | 105% | 71.4% | 114% | 102% | 116% | 100% | 95.3% | –
Cc1sc2c(c1C)c(=O)nc1c(-c3nc4ccccc4s3)n[nH]n12 | 100% | 101% | 95.3% | 101% | 98% | 78.7% | 96.7% | 88.4% | 93.3% | 101% | 95.2% | 81.9% | 96.7% | 73.7% | 140% | 101% | 101% | 89.2% | 94.5% | –
CC12O[C@H](C[C@@H](OC(=O)CCC(=O)O)[C@H]1O)n1c3ccccc3c3c4c(c5c6ccccc6n2c5c31)C(=O)NC4=O | 15% | 21.2% | -8.7% (active) | 43.2% | 50.6% | 48% | -19% (active) | -6.1% (active) | 15.9% | 33.8% | 23.3% | 42.9% | 38.9% | -15.9% (active) | 2.26% (active) | 19.4% | -30.6% (active) | 7.97% (active) | 5.17% (active) | –
C[C@@H](C[C@H](CCO)c1cc(C(F)(F)F)cc(C(F)(F)F)c1)c1ccc2ccccc2c1 | 76.7% | 71.2% | 88.5% | 107% | 91.5% | 83% | 105% | 90.4% | 87.3% | 86.7% | 82.2% | 81.3% | 96.4% | 79% | 95% | 98.7% | 120% | 84.2% | 71% | –
O=C(Nc1ccc(C2=NCCCN2)cc1)c1ccc(C(=O)Nc2ccc(C3=NCCCN3)cc2)nc1 | 108% | 109% | 87% | 96.8% | 105% | 106% | 99.3% | 99.5% | 105% | 120% | 109% | 96% | 99.8% | 82.6% | 122% | 107% | 127% | 107% | 85.8% | –
c1ccc2c(c1)CCN(NCCN1CCCC1)C2 | 105% | 101% | 70.9% | 107% | 94.3% | 64.6% | 104% | 98.6% | 90.1% | 109% | 91.5% | 86.4% | 94.8% | 75% | 96.6% | 89% | 87.7% | 79.3% | 99.4% | –
Cc1ccc(N=C2CSc3nnc(-c4csc5c4CCCC5)n3N2)cc1 | 22.9% | 7.38% (active) | 56.9% | 35.7% | 23% | 27.9% | 19% | 40.2% | 46.3% | 63.2% | 61.6% | 41.9% | 48.5% | 57.9% | 78.9% | 52% | 12.1% | 16.8% | 23.2% | –
CN1CCN(c2nc(NCCNc3ccnc4cc(Cl)ccc34)c3ccccc3n2)CC1 | 16.1% | 0.651% (active) | 74.7% | 34.8% | 9.01% (active) | 30.4% | -97.5% (active) | -55.1% (active) | -56% (active) | -58.5% (active) | -45.5% (active) | 52.3% | 10.9% | -9.51% (active) | 16.5% | 5.61% (active) | 102% | 3.19% (active) | 6.2% (active) | –
N#Cc1cc2[nH]c3ccc(OC(F)(F)F)cc3c2oc1=O | 58.8% | 79.6% | 53.6% | 93.6% | 73.2% | 60.3% | 70.8% | 88.9% | 74.5% | 93% | 66.5% | 76.1% | 95.9% | 59.1% | 132% | 84.4% | 76.8% | 90.4% | 84.5% | –
O=C(Cn1c(=O)ccn(CCCCCCCCOc2ccc(Br)cc2)c1=O)Nc1ccc(Oc2ccc(Cl)cc2)cc1 | 80.4% | 66% | 70.8% | 78.7% | 74.1% | 44.6% | 28.7% | 36.1% | 51.1% | 72.8% | 71% | 50.6% | 67.1% | 32.7% | 69.6% | 69.1% | 54.8% | 54.6% | 47.6% | –
COc1cc(OC)c(C(=O)/C=C/c2cc3c(cc2OCc2ccccc2)OC(C)(C)CC3)cc1CC=C(C)C | 39.7% | 57.9% | 39.2% | 80.7% | 29.7% | 25.2% | 50.4% | 38.7% | 38.9% | 53.3% | 82.3% | 61.1% | 47.6% | 51.4% | 81.7% | 68.2% | 98.9% | – | -0.0389% (active) | –
COc1ccc(C2OC(c3cc(-c4cc5ccccc5o4)nn3-c3ccccc3)=NN2C(C)=O)cc1 (configuration not stated) | 97.2% | 93.3% | 87.5% | 91.3% | 96.2% | 88.9% | 8.69% (active) | 86.9% | 85.5% | 109% | 94.5% | 94.5% | 93.2% | – | 111% | 99.3% | – | 95.5% | 83% | 100%
CCc1cc2c(c3ccc(C(=O)CBr)cc13)CCCC2 | 101% | 91.7% | 91.5% | 108% | 95.1% | 96% | 106% | 91.8% | 93.3% | 108% | 96.9% | 74.3% | 99.7% | 81.4% | 91.9% | 105% | 102% | 114% | 85.8% | –
CCc1nc2cc(/C=C/C(=O)NO)ccc2c(=O)n1CCc1ccc(F)cc1 | 24.7% | 8.3% (active) | 30.6% | 23.6% | -20.8% (active) | 13.2% | -37.8% (active) | -28.8% (active) | -73.2% (active) | 22.8% | 49.1% | 38.5% | 0.812% (active) | -15.5% (active) | -12.3% (active) | – | -26.2% (active) | 2.06% (active) | -3.04% (active) | 0.0916% (active)
CCN1CCN(c2nc(C)cc(N(CCNc3ccnc4cc(Cl)ccc34)Cc3ccc4c(c3)OCO4)n2)CC1 | -6.94% (active) | -13.4% (active) | 9.98% (active) | 29.9% | -44.6% (active) | 50.7% | -96.6% (active) | 44.9% | -74.5% (active) | -72% (active) | -55.8% (active) | 68.2% | 59.3% | -41.7% (active) | -47.1% (active) | -17.2% (active) | – | -1.37% (active) | -3.96% (active) | –
